# The entries come from a sample that favours hits as a whole.
# Shiga inhibitor = A qHTS for Small Molecule Inhibitors of Shiga Toxin; AID 2315, 2010; inhibition, % at 38.7 µM; 290,000 tested, 9.2% active; Vero cells, Shiga toxin protein synthesis inhibition reporter; in the data active = inhibition mostly above about 28%, no sharp cut-off; inactive = mostly below about 43%; also: 0% is about no effect
# SARS PLpro yeast = qHTS of Yeast-based Assay for SARS-CoV PLP; S. cerevisiae expressing SARS-CoV PLpro, growth rescue; Potency, µM (doses to about 32.9 µM), without a hit: at the highest dose activity, positive = growth rescue, hits mostly activators; 330,000 tested, 0.19% active; calls by dose curve; also: potency is read from the fitted curve at half-maximal effect; 0% is about no effect; nearly all actives have a fitted effect of over 55% in size
# Cycloheximide cs = Cycloheximide Counterscreen for Small Molecule Inhibitors of Shiga Toxin; max response, %; cell reporter, cycloheximide protein synthesis inhibition counterscreen; AID 2314, 2010; 300,000 tested, 12% active; in the data active = max response mostly above about 13%, no sharp cut-off; inactive = mostly below about 14%; also: read at 38.3 µM for the half of the compounds with a filed dose; 0% is about no effect
# NS1 inh = qHTS Assay for Inhibitors of Influenza NS1 Protein Function | AID 2326, 2010 | Potency, µM (top dose mostly 46.1 µM), inactives show at the highest dose activity, positive = more growth | 270,000 tested, 0.4% active; calls by dose curve; also: potency is read from the fitted curve at half-maximal effect; actives are rising curves; nearly all actives have a fitted effect of over 50% in size
#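 OD600 was taken as the measure of yeast growth restored by compound in an NS1-expressing S. cerevisiae strain. Cells had been washed out of glucose medium and diluted 1:100 into galactose -URA medium, pH 6.0.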
# LmPK inhibitor = qHTS Assay for Inhibitors of Leishmania Mexicana Pyruvate Kinase (LmPK) | purified LmPK, Kinase-Glo ATP luminescence, 1 h | Q27686 | Potency, µM (series often up to 57.5 µM), for the others: top-dose activity change, negative = inhibition, hits mostly inhibitors | AID 1721, 2009 | 290,000 tested, 0.37% active; also: potency is read from the fitted curve at half-maximal effect; % is scaled to controls: 0 for no effect and ±100 for the full control effect
# Target sequence (Q27686 whole entry, looked up): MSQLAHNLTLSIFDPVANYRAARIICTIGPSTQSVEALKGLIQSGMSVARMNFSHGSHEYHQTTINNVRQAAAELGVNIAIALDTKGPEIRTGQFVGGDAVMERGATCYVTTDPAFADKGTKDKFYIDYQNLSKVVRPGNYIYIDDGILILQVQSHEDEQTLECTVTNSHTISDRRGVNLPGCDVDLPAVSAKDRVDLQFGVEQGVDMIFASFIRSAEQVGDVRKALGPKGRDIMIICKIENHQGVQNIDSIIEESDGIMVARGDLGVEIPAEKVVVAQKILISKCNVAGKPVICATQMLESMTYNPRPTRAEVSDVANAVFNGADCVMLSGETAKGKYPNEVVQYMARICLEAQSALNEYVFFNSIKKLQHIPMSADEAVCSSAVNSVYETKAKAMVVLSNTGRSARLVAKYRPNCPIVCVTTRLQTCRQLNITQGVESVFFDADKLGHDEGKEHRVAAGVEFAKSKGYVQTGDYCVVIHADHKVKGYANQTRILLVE
#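 0.1 nM LmPK, 0.5 mM PEP, 0.1 mM ADP; 50 mM imidazole pH 7.2, 7 mM MgCl2, 50 mM KCl; 1 h RT. Kinase-Glo luminescence readout, normalized to no-enzyme (full inhibition) and uninhibited wells.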
# Tb PYK inh = qHTS of Trypanosoma Brucei Inhibitors. 410,000 tested, 0.12% active. AID 624173, 2012. Potency, µM (highest dose often 76.8 µM), inactives show top-dose activity, negative = inhibition, actives largely listed as inhibitors. TbPYK enzyme, Kinase-Glo Plus ATP luminescence, 45 min. pyruvate kinase (Trypanosoma brucei), Q57TT1; also: potency is read from the fitted curve at half-maximal effect; % is scaled to controls: 0 for no effect and ±100 for the full control effect; nearly all actives have a fitted effect of over 50% in size
#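 TbPYK + substrate in 50 mM TEA pH 7.2, 100 mM KCl, 10 mM MgCl2, 0.05% BSA, 0.01% Tween-20; cpd pinned; ADP 130 uM final; 45 min RT; Kinase-Glo Plus 10 min; luminescence endpoint.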
# * hit, by the source's call; ? = inconclusive; / = no result given; + = active, no number. Unless noted, calls follow the shape of the dose curve; as a rule, active = well fitted curve in the direction sought with a large enough effect; inconclusive = small, poorly fitted or top-dose-only effect, or another doubt; inactive = no such curve, though single readings can be large; an effect the other way counts as inactive or inconclusive.
SMILES,Shiga inhibitor,SARS PLpro yeast,Cycloheximide cs,NS1 inh,LmPK inhibitor,Tb PYK inh
Cc1cc(C)c(C(=O)OCC(=O)Nc2cccc(S(=O)(=O)N3CCCCC3)c2)c(C)c1,/,-3.9%,/,/,/,-10.3%
O=C(Cn1c2ncccc2c(=O)n1-c1ccccc1)NCc1ccccc1Cl,/,/,/,/,/,-5.2%
C[C@@H](C(=O)Nc1nc2ccc(F)cc2s1)N1C(=O)C2CC=CCC2C1=O (some centres undefined),57.3,-1.8%,23.4*,6.0%,8.2%,-2.1%
N#CC1=C(N)NC(SCC(=O)Nc2ccccc2)=C(C#N)C12CCCC2,5.0,-1.0%,19.2,-4.9%,1.5%,1.9%
COc1c(C(=O)Nc2ccc(Br)cn2)ccc2ccccc12,76.5*,-3.8%,25.7*,-6.7%,3.3%,-3.8%
CCCCc1ccc(-c2ccc(Br)cc2O)nc1,85.6*,-6.6%,49.4*,2.1%,-2.7%,-3.6%
O=C(O)c1ccc2c(c1)C(=O)N([C@]1(C(=O)O)CC1c1ccccc1)C2=O (some centres undefined),-4.6,-13.3%,-1.8,/,/,/
Cc1ccc(C(=O)NCC(=O)NC2CCCC2)cc1,16.8,-1.2%,2.6,1.8%,-0.3%,-0.6%
COc1ccc(-c2nc(C#N)c(NCCCN3CCOCC3)o2)cc1,23.5,?,-2.5,?,3.6%,-1.5%
FC(F)(F)c1ccccc1/C=N/N1CCN(Cc2ccccc2)CC1,109.0*,20.1%,36.2*,3.3%,-3.8%,5.4%
CCOC(=O)Cc1csc(NC(=O)c2ccc(NC(C)=O)cc2)n1,28.9,-5.5%,3.9,4.7%,-1.7%,3.7%
CN1C/C(=C/c2ccncc2)C(=O)/C(=C/c2ccncc2)C1,36.0,-6.7%,32.3*,-14.5%,3.9%,2.2%
O=C(CCc1nnc(-c2ccsc2)o1)NCc1ccccc1OC(F)(F)F,8.7,-0.4%,10.5*,8.5%,3.6%,-2.6%
C#CCn1cnc2c(oc3ccccc32)c1=O,73.7,-2.4%,33.8*,-20.4%,-3.2%,0.9%
COc1ccc(OC)c(NC(=O)C2(C)CCN2Cc2ccc(SC)cc2)c1 (centres undefined),/,/,/,/,/,0.5%
CN(C)c1ccc(C=C(c2nnnn2-c2ccccc2)c2nnnn2-c2ccccc2)cc1,-14.2,-14.0%,-1.6,3.7%,3.7%,-6.2%
Cc1ccc(SCCc2cc[n+](CC(=O)c3ccccc3)cc2)cc1,125.2*,4.8%,51.0*,5.8%,13.3%,0.1%
Cc1ccc(N2CCN(C(=S)c3ccc(N(C)C)cc3)CC2)cc1,+,-13.1%,58.7*,-48.7%,6.3%,-22.9%
CCOc1ccc(/C=N/OCC(=O)Nc2ccc(OCc3ccccc3)cc2)cc1OC,36.8,-1.7%,17.4*,9.2%,-5.9%,-18.3%
CN(C)/C=N/c1c(C#N)cnn1-c1nc2ccccc2s1,86.5*,5.5%,44.5*,-8.6%,2.3%,1.4%
O=C(OCC(=O)c1c[nH]c2ccccc12)C1=COCCO1,74.4*,0.4%,37.5*,-5.9%,0.6%,-11.0%
O=S(=O)(Nc1nc2c(s1)CCCC2)c1ccc(F)cc1,54.7,-7.9%,21.3*,-0.4%,1.4%,1.2%
Cc1ccc(-n2c(C)nn(CCOc3ccccc3)c2=O)cc1,67.0*,2.4%,35.1*,0.8%,-6.4%,-6.9%
CCc1cccc(C)c1Nc1nn2c(=O)c3ccccc3nc2s1,/,/,/,/,/,-18.8%
CCCCNC(=O)c1ccc2c(c1)ncn2C1CCCCC1,-4.2,4.9%,11.8,-3.3%,1.0%,-0.3%
SMILES,Shiga inhibitor,SARS PLpro yeast,Cycloheximide cs,NS1 inh,LmPK inhibitor,Tb PYK inh
Cc1sc(NC(=O)CN2CCOCC2)c(C#N)c1C,-1.6,0.4%,8.6,-1.2%,-1.2%,-2.5%
CC(=O)NC(=S)Nc1ccc(NC(=O)c2cccnc2Cl)cc1,46.5,-1.5%,25.2*,-7.2%,0.1%,-2.7%
CC[C@H](c1ccccc1)c1noc(CCN(CC)CC)n1,/,/,/,/,/,3.4%
O=C(Nc1ccc(F)cc1)c1cccnc1Oc1ccccc1,-2.7,8.7%,-2.0,0.9%,-1.6%,-13.0%
CC(C)CCNC(=O)c1cc(-c2cccnc2)nc2ccc(S(=O)(=O)N3CCC(C)CC3)cc12,/,/,/,/,/,7.9%
CN1C/C(=C/c2ccsc2)C(=O)/C(=C/c2ccsc2)C1,14.0,-11.0%,63.4*,-10.6%,1.4%,-2.8%
O=C(Nc1ccc(-c2cn3c(n2)SCC3)cc1)c1ccco1,65.0*,-0.6%,40.0*,4.1%,-22.8%,-15.5%
CN1CCN(CN2C(=O)C3C4C=CC(C3C2=O)C2C3C(=O)N(CN5CCN(C)CC5)C(=O)C3C42)CC1 (centres undefined),/,/,/,-13.2%,/,/
COc1ccc(C(=O)NCCc2nnc3ccc(SCC(=O)Nc4ccccc4)nn23)cc1,73.4*,-8.8%,43.9*,-61.4%,-8.7%,2.4%
Cc1ccccc1NC(=O)Nc1ccccc1C(N)=O,13.6,1.1%,-2.9,-4.6%,2.8%,-2.2%
CCCCn1c(N)c(N(CC)C(=O)c2ccc(Cl)c(Cl)c2)c(=O)[nH]c1=O,-5.3,-3.4%,-6.2,2.1%,1.4%,-5.1%
CC(=O)Nc1ccc(C(=O)Nc2ccc3c(c2)OCO3)cc1,57.0*,3.1%,17.7*,3.8%,-4.8%,-7.1%
COc1ccccc1-n1c(O)c(/C=N/N2CCCCC2)c(=O)n(-c2ccccc2OC)c1=S,33.2*,0.0%,14.2,-13.1%,-1.8%,-4.1%
COc1ccccc1-n1c(Cc2cccs2)n[nH]c1=S,33.8,-1.5%,9.3,/,-20.4%,?
COc1ccc(N=Cc2c(O)c3ccccc3n2C(C)=O)cc1,52.4,-1.7%,14.4*,-4.2%,-23.9%,-2.6%
Cc1ccc(Cn2c(C(=O)Nc3cccc(Cl)c3)cc3sccc32)cc1,/,/,/,/,/,0.7%
N/C(=N\OC(=O)c1ccco1)c1ccccc1,+,-20.3%,32.4*,-7.0%,22.4µM*,-17.8%
CC1CCN(C(=S)NC(=O)c2ccc(C(C)(C)C)cc2)CC1,5.1,-12.0%,5.1,-59.7%,0.0%,4.5%
CCCNC(=O)c1ccccc1NC(=O)c1ccc(CSc2ccccc2)cc1,25.9*,-26.5%,16.6*,-33.2%,2.0%,-13.1%
CC(C)C(N)c1csc(Nc2ccc(C(=O)NCCCO)cn2)n1 (centres undefined),/,/,/,/,/,4.0%
COc1ccc(/C=N/NC(=S)Nc2ccccc2)cc1COc1cccc(C)c1C,31.1*,-0.5%,8.0,8.7%,13.1%,-7.6%
Cc1ccc(N2C(=O)C(Cl)=C(N3CCCCCC3)C2=O)cc1,44.1,-2.5%,26.8*,2.2%,0.2%,0.7%
S=C1NCN2CCN(CC2)CNC(=S)C(=S)NCN2CCN(CC2)CNC1=S,/,/,/,-7.6%,/,/
COc1ccc(OCC(=O)OCc2cc(=O)n3nc(-c4cccs4)sc3n2)cc1,/,/,/,/,/,-9.5%
C=C1C(CCl)(CCl)C2(Cl)C(Cl)C(Cl)C1(Cl)C2(Cl)Cl (centres undefined),/,/,/,/,/,-1.3%

# High-throughput results deposited in PubChem BioAssay by National Center for Advancing Translational Sciences (NCATS).
